# Measurements: ChEMBL document CHEMBL3988442, “University of Dundee, Small-Polar-MMV Screening Library” (2021)
# Screen size: about 48,000 compounds; about 13,000 (27%) showed an effect of 50% or more. The list shows a part of the results.
# System: Wolbachia pipientis
# Assay: Anti-Wolbachia Cell-Based Screen
# Format: functional
# Parameters: scale not given: in the data most compounds retested in dose-response had high values
# Conditions: 5 µM
row,Structure (SMILES),Percent Effect [%]
1,Cc1ccc(N2CC[C@@H]3CN(Cc4cc[nH]n4)C[C@@H]3C2)nn1.O=C(O)C(F)(F)F,-9.951
2,Cc1ccccc1CC(=O)N1C[C@@H](O)[C@H](N2CCC(F)(F)CC2)C1,138.7
3,Cc1nocc1C(=O)N1CCOC2(COCCN(CC3CC3)C2)C1 (stereo not given),116
4,Cn1cncc1CN1C[C@@H]2OCCN(c3ncccn3)[C@@H]2C1.O=C(O)C(F)(F)F,-0.0713
5,O=C(O)C(F)(F)F.O=C(O)C(F)(F)F.c1cncc(OC[C@]23COC[C@H]2CN(C2CCOCC2)C3)c1,108.8
6,Cc1ccc(N2C[C@@H]3CN(Cc4csc(C)n4)CCO[C@@H]3C2)nn1.O=C(O)C(F)(F)F.O=C(O)C(F)(F)F,2.819
7,CN(C)[C@@H]1CN(C(=O)Cc2ccc(F)cc2)[C@@H]2CCCO[C@H]12.O=C(O)C(F)(F)F,85.9
8,COc1ccc(CNC(C)Cn2cccn2)cc1OC (stereo not given),104.4
9,CO[C@@H]1CCN(c2ncc(F)cn2)[C@@H]2CN(CC3CC3)C[C@@H]21,9.085
10,CN(C)[C@@H]1CN(C(=O)Cc2ccccc2)[C@@H]2CCCO[C@H]12.O=C(O)C(F)(F)F,100.5
11,CN(C)C(=O)CN1CC[C@H]2[C@H]1CCN2c1ncccn1.O=C(O)C(F)(F)F.O=C(O)C(F)(F)F,-4.997
12,CCOC(=O)[C@@H]1[C@@H](c2ccccc2)CN2CCN(C(C)=O)C[C@H]12,87.07
13,Cc1nc(C2CCCN(C(C)C)C2)sc1Br (stereo not given),117
14,COCCN1CCN(S(=O)(=O)C2CC2)Cc2cccnc21,114
15,CCN1C[C@H]2[C@@H](C1)N(c1ncc(F)cn1)CC[C@H]2OC.O=C(O)C(F)(F)F.O=C(O)C(F)(F)F,2.548
16,Cc1c(C(=O)O)nnn1Cc1cccc(C(F)(F)F)c1,6.81
17,CN1CCCC(Cc2nccnc2Cl)CC1 (stereo not given),111.8
18,CCN1CC2(CC1=O)CN(Cc1ccccn1)CCN(C(C)=O)C2.O=C(O)C(F)(F)F.O=C(O)C(F)(F)F (stereo not given),108.4
19,CCCN1CCN(C(=O)c2ccnc(N)c2)[C@H]2CS(=O)(=O)C[C@H]21,-9.553
20,CCOC(=O)[C@@H]1[C@H]2CN(C(=O)OC)CCN2C[C@H]1c1ccccc1,104.3
21,COc1ccc(CNC(C)Cn2cccn2)c(OC)c1OC.Cl (stereo not given),98.57
22,COCCN1CCN(S(=O)(=O)C2CC2)Cc2ccc(C)nc21.O=C(O)C(F)(F)F,0.9634
23,COc1cccc(Cn2cc(C3=CCN(CC(=O)N(C)C)CC3)cn2)c1,105.2

row,Structure (SMILES),Percent Effect [%]
1,CC(=O)N1CCN([C@@H]2CN(C(=O)Cc3ccccc3C)C[C@H]2O)CC1,157.7
2,Cc1noc(C)c1CN1CCN(C)c2ncccc2C1.O=C(O)C(F)(F)F.O=C(O)C(F)(F)F,-16.26
3,O=C1NC[C@H]2CN(Cc3nccs3)CCN12,4.843
4,CN1CCN(C(=O)Cc2ccc(S(=O)(=O)C(F)F)cc2)CC1,3.1
5,Cc1noc(C)c1CN1CC[C@@H]2O[C@H](COCC3CC3)CC[C@@H]21.O=C(O)C(F)(F)F,3.642
6,CC[C@H]1CN2CC[C@H]1C[C@@H]2CNC(=O)NC1CCCCC1,-4.604
7,O=C1NCC2(CCCN(Cc3ccncc3)C2)Oc2ccccc21 (stereo not given),106
8,O=C(Cc1cccs1)N1C[C@@H]2OCCN(CC3CCCC3)[C@@H]2C1.O=C(O)C(F)(F)F,-11.83
9,OCCN1CCN(Cc2cc3c(cc2Br)OCCO3)CC1,1.369
10,Cc1cc(N2CCN3CCCCC3C2)n2nc(C)c(C)c2n1 (stereo not given),11.68
11,COCCN1CCC2(C1)CN(c1ncccn1)C2.O=C(O)C(F)(F)F,-10.62
12,CNC(=O)CN1CC[C@H]2CN(C(=O)c3ccc(C)nc3)C[C@H]2C1.O=C(O)C(F)(F)F,-24.07
13,Cc1nc(CN2CCO[C@H]3CN(C(=O)c4ccncc4)C[C@H]32)cs1,6.304
14,CC(C)c1cc(N2CCC3(CCN(C)C3)C2)ncn1 (stereo not given),-5.942
15,c1ccc(O[C@@H]2CC[C@H]3[C@H]2OCCN3Cc2ccsc2)nc1,-6.73
16,COCCN1CC=C(c2cccc(OC)c2)CC1,-4.022
17,O=C(O)C(F)(F)F.O=C(O)C(F)(F)F.c1cncc(OC[C@]23COC[C@H]2CN(Cc2cccs2)C3)c1,-9.167
18,CCN1CCOCC2(CCCN(C(=O)c3ccncc3F)C2)C1.O=C(O)C(F)(F)F (stereo not given),92.47
19,O=C(O)C(F)(F)F.O=C(O)C(F)(F)F.c1cnc(N2CCO[C@H]3CN(CC4CC4)C[C@H]32)nc1,92.7
20,O=C(O)C(F)(F)F.O=C(O)C(F)(F)F.c1ccc(CN2C[C@@H]3COC[C@]3(COCC3CCOCC3)C2)nc1,9.184
21,FC(F)(F)c1cc(-c2cccs2)nc(N2CCN3CCCC3C2)n1 (stereo not given),58.5
22,Cl.O=C(C1CCCCC1)N1CC2(CCNCC2)C1,-23.98
